Assay [1] can be described thus: qHTS assay to identify small molecule HDAC inhibitors (AID 1259364). Further: top concentration of the series differs between compounds; nearly all actives have a fitted effect of over 45% in size. The procedure, abridged:
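Wild-type HCT-116 cells were plated overnight, exposed to compounds for 2 h at 37 °C, then given HDAC-Glo class I/II luminogenic reagent for 30 min at room temperature before luminescence was read.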
A general note: In qHTS, concentration-response curves come from the screen itself.

Assay [2] in a line: qHTS assay to identify small molecule HDAC inhibitors - cell viability counter screen (AID 1259365). Further: series mostly up to about 92 µM; nearly all actives have a fitted effect of over 50% in size. Summed up: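 HCT-116 (wild type), 1,500 cells/well, overnight 37C/5% CO2; compound in DMSO 2hr; CellTiter-Glo 30min RT; luminescence read.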
Assay [3] in a line: qHTS assay to identify small molecule agonists of the estrogen receptor beta (ER-beta) signaling pathway - cell viability counter screen (AID 1259380). Further: nearly all actives have a fitted effect of over 30% in size. Further: potency means the concentration at half of the fitted maximal effect. Summed up:
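ER-beta-UAS-bla HEK293T cells in medium with 2% charcoal-stripped FBS were preincubated 6 hr at 37C, dosed with compound in DMSO for 16 hr, then after the bla read, CellTiter-Glo was added for 30 min at room temperature; luminescence recorded.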

In assay [4] the target is Androgen receptor (Homo sapiens) (UniProt P10275). The experiment in a line: qHTS assay to identify small molecule agonists of the androgen receptor (AR) signaling pathway in the presence of an antagonist (AID 1259381; calls by dose curve; further: nearly all actives have a fitted effect of over 15% in size). The procedure, abridged: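 MDA-kb2 human breast carcinoma cells carrying an MMTV-luciferase reporter (AR- and GR-responsive) were treated with compounds at 15 concentrations plus 3.0uM final nilutamide for 16hr at 37C without CO2; luminescence was read after ONE-Glo addition.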
Chain of Androgen receptor (Homo sapiens) (P10275 whole entry, looked up): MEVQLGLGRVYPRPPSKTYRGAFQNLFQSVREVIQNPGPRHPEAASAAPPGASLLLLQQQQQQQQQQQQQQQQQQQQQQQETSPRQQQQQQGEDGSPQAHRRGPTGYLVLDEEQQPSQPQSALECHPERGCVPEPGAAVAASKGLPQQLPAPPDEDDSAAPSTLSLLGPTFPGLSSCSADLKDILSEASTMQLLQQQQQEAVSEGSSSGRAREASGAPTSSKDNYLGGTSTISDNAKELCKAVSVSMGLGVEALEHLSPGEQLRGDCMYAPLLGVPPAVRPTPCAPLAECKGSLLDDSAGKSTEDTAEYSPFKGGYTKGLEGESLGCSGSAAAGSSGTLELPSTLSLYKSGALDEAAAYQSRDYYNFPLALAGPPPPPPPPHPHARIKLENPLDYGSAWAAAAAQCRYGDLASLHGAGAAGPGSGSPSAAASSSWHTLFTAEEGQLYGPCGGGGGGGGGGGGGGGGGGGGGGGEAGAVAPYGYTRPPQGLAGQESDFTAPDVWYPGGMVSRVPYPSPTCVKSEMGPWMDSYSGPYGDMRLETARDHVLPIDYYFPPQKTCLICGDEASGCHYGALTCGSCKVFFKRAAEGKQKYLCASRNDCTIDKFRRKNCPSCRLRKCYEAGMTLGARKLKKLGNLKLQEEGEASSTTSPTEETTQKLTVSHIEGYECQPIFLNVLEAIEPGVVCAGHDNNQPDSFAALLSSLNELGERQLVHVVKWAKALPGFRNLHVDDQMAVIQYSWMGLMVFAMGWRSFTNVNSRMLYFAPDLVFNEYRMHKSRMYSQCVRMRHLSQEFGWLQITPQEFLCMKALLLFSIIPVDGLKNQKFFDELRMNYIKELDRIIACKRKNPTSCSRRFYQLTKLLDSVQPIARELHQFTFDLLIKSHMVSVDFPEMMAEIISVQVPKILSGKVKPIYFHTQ

Assay [5] can be described thus: qHTS assay to identify small molecule antagonists of the estrogen receptor beta (ER-beta) signaling pathway - cell viability counter screen (AID 1259382). Further: nearly all actives have a fitted effect of over 55% in size. Further: potency means the concentration at half of the fitted maximal effect. The procedure, abridged: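 ER-beta-UAS-bla HEK293T cells (2,000/well, 2% charcoal-stripped FBS) were pre-incubated 6 hr at 37C, then given compound plus 1nM final 17-beta-estradiol for 16 hr. Viability was read in the same wells by CellTiter-Glo luminescence after 30 min at room temperature.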

Assay [6] is described as follows: qHTS assay to identify small molecule agonists or antagonists of the thyroid stimulating hormone receptor (TSHR) signaling pathway - wild type cell line counter screen (AID 1259384; calls by dose curve). Summed up:
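Wild-type HEK293 cells were plated 18 h at 37 C/5% CO2, pin-dosed with compound plus Ro20-1724 medium, held 30 min at room temperature, then given cAMP-d2 and anti-cAMP-cryptate; fluorescence was read after 1 h. Fifteen concentrations, triplicate.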

The target in assay [7] is Thyrotropin receptor (Homo sapiens) (UniProt P16473). The experiment in a line: qHTS assay to identify small molecule antagonists of the thyroid stimulating hormone receptor (TSHR) signaling pathway (AID 1259385; calls by dose curve; further: nearly all actives have a fitted effect of over 20% in size). The procedure, abridged:
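TSHR-HEK293 cells were plated and held 18 h at 37C/5% CO2, then given compound plus Ro20-1724 and stimulated with TSH at 1.5 ng/mL final. After 30 min at room temperature, cAMP was detected with cAMP-d2/anti-cAMP-cryptate (1 h) by fluorescence.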

Assay [8] in a line: qHTS assay to identify small molecule agonists of the estrogen receptor alpha (ER-alpha) signaling pathway in the presence of an antagonist - cell viability counter screen (AID 1259386).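 Further: cells exposed to compounds for 22 h at 37 °C before the viability read; nearly all actives have a fitted effect of over 30% in size.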 Further: potency means the concentration at half of the fitted maximal effect. The procedure, abridged:
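VM7Luc4E2 cells (endogenous full-length ER-alpha, 4×ERE-luciferase) were held 5 days in phenol red-free medium with 10% charcoal-stripped FBS, plated, then given 10.0nM ICI-182,780 and compounds at 15 concentrations for 22hr at 37C; viability read by CellTiter-Fluor fluorescence.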

A short description of assay [9]: qHTS assay to identify small molecule antagonists of the sonic hedgehog signaling (Shh) pathway - cell viability counter screen (AID 1259367). Further: nearly all actives have a fitted effect of over 55% in size. Further: potency means the concentration at half of the fitted maximal effect. Summed up:
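After a 4 hr settling period, 3T3 Gli1-Luc cells were treated with DMSO-dissolved chemicals and conditioned medium, kept 24 hr at 37C in 5% CO2, and assayed for viability by CellTiter-Fluor fluorescence following 1 hr reagent incubation.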

Assay [10] can be described thus: qHTS assay to identify small molecule agonists of the sonic hedgehog signaling (Shh) pathway (AID 1259368; calls by dose curve; further: series mostly up to about 92 µM; nearly all actives have a fitted effect of over 15% in size). Summed up: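 NIH/3T3-derived 3T3Gli1-Luc cells carrying a stably integrated Gli1 response element–firefly luciferase reporter were plated, left 4 hr at 37 C, then given compounds in DMSO for 24 hr. Luminescence was read 30 min after adding luciferase reagent.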

Assay [11] in a line: qHTS assay to identify small molecule antagonists of the sonic hedgehog signaling (Shh) pathway (AID 1259369; calls by dose curve; further: nearly all actives have a fitted effect of over 45% in size; further: potency means the concentration at half of the fitted maximal effect). The procedure, abridged: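 NIH/3T3-derived 3T3Gli1-Luc cells with stably integrated Gli1-Luc reporter were preincubated 4hr at 37 C, then given compounds in DMSO plus Shh conditioned medium and incubated 24hr. Firefly luciferase luminescence read after 30min reagent at room temperature.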

In assay [12] the target is Estrogen receptor beta (Homo sapiens) (UniProt Q92731). Kind of assay: qHTS assay to identify small molecule antagonists of the estrogen receptor beta (ER-beta) signaling pathway (AID 1259378; active means well fitted inhibition curve with a large enough effect in the signal ratio in the repeat runs, not every such curve was filed as active; the % refers to the signal ratio; further: potency means the concentration at half of the fitted maximal effect). Summed up:
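ER-beta-UAS-bla HEK293T (GripTite) cells in 2% charcoal-stripped FBS medium were preincubated 6 hr at 37C, dosed with compound, then stimulated with 1 nM E2 (final) for 16 hr; beta-lactamase reporter read by B/G FRET fluorescence after 2 hr substrate loading.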

Assay [13] is described as follows: qHTS assay to identify small molecule agonists of the androgen receptor (AR) signaling pathway in the presence of an antagonist - cell viability counter screen (AID 1259379). Further: nearly all actives have a fitted effect of over 25% in size. Further: potency means the concentration at half of the fitted maximal effect. Summed up:
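MDA-kb2 human breast carcinoma cells (stable MMTV-luciferase, AR/GR responsive) were seeded 3,000 cells/well, pre-incubated 5 hr at 37C without CO2, then given 3.0uM nilutamide and compounds at 15 concentrations for 16 hr. Viability was read by CellTiter-Fluor fluorescence.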

Assay [14] has as its target Estrogen receptor (Homo sapiens) (UniProt P03372). Kind of assay: qHTS assay to identify small molecule agonists of the estrogen receptor alpha (ER-alpha) signaling pathway in the presence of an antagonist (AID 1259383; calls by dose curve; further: top concentration of the series differs between compounds; nearly all actives have a fitted effect of over 15% in size). Summed up:
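VM7Luc4E2 cells (endogenous full-length ER-alpha, 4×ERE-luciferase) were precultured 5 days in phenol red-free medium with 10% charcoal-stripped FBS, given 10.0nM ICI-182,780 (final), then treated with compounds at 15 concentrations for 22hr at 37C; luminescence read with ONE-Glo.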

The target in assay [15] is Estrogen receptor beta (Homo sapiens) (UniProt Q92731). The experiment in a line: qHTS assay to identify small molecule agonists of the estrogen receptor beta (ER-beta) signaling pathway (AID 1259377; active means well fitted activation curve with a large enough effect in the signal ratio in the repeat runs, not every such curve was filed as active; the % refers to the signal ratio). The procedure, abridged: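 Beta-lactamase reporter readout: fluorescence of LiveBLAzer B/G FRET substrate after 2 h at room temperature, following 16 h compound treatment of ER-beta-UAS-bla HEK293T cells at 37C in 2% charcoal-stripped FBS medium.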
Chain of Estrogen receptor beta (Homo sapiens) (Q92731 whole entry, looked up): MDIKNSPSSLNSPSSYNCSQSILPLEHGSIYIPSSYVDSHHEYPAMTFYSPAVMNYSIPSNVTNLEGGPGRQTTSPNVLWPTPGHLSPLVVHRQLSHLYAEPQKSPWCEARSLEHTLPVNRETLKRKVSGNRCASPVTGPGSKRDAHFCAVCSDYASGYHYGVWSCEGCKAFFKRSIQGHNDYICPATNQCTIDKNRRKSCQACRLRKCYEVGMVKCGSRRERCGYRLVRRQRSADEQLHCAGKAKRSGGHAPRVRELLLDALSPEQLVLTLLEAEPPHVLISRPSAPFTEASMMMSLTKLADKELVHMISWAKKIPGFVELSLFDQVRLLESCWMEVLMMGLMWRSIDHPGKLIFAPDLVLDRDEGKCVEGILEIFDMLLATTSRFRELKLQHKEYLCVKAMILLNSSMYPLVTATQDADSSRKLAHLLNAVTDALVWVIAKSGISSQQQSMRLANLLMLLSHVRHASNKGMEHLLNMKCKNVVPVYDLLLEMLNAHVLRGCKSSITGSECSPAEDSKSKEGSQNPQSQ

For assay [16], the target named is Progesterone receptor (Homo sapiens) (UniProt P06401). The experiment in a line: qHTS assay to identify small molecule agonists of the progesterone receptor (PR) signaling pathway (AID 1346784; calls by dose curve; further: nearly all actives have a fitted effect of over 30% in size). Summed up:
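HEK 293T PR-UAS-bla reporter cells, 2% charcoal-stripped FBS; 6 hr settle at 37C/5% CO2, compound (DMSO) 16 hr, LiveBLAzer B/G FRET substrate 2 hr RT, fluorescence intensity read.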

A short description of assay [17]: qHTS assay to identify small molecule agonists of the sonic hedgehog signaling (Shh) pathway - cell viability counter screen (AID 1259366). Further: potency means the concentration at half of the fitted maximal effect; nearly all actives have a fitted effect of over 50% in size. Summed up: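 CellTiter-Fluor fluorescence read-out, 1 hr at 37C, added after 23hr compound exposure. Cells: 3T3 Gli1-Luc, an NIH/3T3 clone with stably integrated Gli1-Luc reporter, plated 4hr before compound.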

Results filed as inconclusive are left out. Active and inactive are the calls of the source. Unless noted, the call rests on the fitted dose curve; in most records, active means well fitted curve in the direction sought with a large enough effect in the repeat runs; inconclusive means weak or mixed curves; inactive means no such curve, though single readings can be large; an effect the other way counts as inactive or inconclusive.

Chain of Progesterone receptor (Homo sapiens) (P06401 whole entry, looked up): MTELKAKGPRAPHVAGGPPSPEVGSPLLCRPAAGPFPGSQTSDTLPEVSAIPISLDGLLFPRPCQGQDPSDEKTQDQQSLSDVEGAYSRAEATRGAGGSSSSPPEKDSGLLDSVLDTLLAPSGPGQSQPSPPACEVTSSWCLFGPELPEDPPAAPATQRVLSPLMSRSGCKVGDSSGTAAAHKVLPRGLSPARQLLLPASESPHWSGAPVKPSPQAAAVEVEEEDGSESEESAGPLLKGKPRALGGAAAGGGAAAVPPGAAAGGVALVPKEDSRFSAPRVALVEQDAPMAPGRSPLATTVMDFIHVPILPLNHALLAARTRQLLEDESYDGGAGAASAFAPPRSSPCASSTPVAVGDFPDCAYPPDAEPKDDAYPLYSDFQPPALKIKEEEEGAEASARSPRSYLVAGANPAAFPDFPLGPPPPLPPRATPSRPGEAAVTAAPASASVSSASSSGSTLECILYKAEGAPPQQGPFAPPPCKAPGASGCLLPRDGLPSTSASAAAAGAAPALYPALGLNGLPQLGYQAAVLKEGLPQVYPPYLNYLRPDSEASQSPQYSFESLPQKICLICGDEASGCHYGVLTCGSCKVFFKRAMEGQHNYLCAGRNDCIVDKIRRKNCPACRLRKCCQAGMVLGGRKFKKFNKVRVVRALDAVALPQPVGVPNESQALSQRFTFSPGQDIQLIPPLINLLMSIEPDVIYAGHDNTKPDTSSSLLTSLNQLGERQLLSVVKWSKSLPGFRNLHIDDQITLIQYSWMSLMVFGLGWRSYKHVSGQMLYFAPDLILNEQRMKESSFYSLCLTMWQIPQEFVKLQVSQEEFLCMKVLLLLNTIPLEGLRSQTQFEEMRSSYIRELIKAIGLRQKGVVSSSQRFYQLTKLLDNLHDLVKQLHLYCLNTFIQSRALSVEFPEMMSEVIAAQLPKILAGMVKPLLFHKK
Chain of Thyrotropin receptor (Homo sapiens) (P16473 whole entry, looked up): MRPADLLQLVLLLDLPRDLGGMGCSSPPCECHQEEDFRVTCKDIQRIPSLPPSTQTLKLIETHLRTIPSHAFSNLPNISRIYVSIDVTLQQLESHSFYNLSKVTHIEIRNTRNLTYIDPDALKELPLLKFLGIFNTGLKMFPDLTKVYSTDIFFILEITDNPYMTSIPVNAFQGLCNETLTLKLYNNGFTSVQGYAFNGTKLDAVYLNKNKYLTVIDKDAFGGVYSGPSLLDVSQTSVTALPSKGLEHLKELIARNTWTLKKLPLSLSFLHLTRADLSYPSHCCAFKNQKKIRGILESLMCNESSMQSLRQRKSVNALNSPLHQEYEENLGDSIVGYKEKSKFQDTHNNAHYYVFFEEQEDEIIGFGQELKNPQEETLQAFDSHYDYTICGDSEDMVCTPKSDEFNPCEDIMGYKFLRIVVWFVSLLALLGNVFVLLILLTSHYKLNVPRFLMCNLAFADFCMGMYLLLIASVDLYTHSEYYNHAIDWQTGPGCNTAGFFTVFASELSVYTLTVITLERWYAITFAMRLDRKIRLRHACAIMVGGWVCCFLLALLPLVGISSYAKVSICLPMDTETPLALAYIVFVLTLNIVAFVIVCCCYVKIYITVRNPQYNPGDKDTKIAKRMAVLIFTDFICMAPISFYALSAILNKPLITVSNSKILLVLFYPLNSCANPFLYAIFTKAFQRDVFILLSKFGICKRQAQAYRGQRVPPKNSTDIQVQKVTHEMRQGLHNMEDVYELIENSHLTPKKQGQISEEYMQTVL
Chain of Estrogen receptor (Homo sapiens) (P03372 whole entry, looked up): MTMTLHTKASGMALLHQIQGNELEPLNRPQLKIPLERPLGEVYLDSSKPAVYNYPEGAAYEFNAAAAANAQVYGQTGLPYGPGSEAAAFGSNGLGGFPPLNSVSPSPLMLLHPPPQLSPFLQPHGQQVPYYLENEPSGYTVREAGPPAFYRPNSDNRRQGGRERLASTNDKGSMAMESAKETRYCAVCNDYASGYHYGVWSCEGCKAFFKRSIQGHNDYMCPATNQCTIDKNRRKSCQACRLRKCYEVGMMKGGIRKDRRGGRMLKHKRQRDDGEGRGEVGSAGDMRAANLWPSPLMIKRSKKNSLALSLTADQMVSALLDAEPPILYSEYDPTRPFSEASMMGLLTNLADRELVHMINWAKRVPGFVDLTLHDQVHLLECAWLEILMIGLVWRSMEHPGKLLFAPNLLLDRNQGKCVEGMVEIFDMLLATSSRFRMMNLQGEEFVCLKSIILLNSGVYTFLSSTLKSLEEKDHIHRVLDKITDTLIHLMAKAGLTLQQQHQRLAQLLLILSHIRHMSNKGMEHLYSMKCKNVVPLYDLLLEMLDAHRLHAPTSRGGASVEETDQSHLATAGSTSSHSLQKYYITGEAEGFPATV

Consider `CC1=NC(C)OC1C` (stereo unspecified), for which the Potency result in [1], in [2], in assay [3], in assay [4], in assay [5] and in assay [7] was “inactive” throughout. The Potency result in [8] is “inactive”. Besides, the result in assay [6] was inactive.
Take `On1ccccc1=S`: the Potency entry in assay [2] and in [10] was “inactive” in each case. Besides, the Potency is 3.03 µM (active) in assay [9], 0.762 µM (active) in assay [11], 0.428 µM (active) in assay [12] and 0.539 µM (active) in [3]. The compound was called inactive in assay [6].
Consider `CC[C@H]1O[C@]2(CC[C@@H]1C)C[C@@H]1C[C@@H](C/C=C(\C)C[C@@H](C)/C=C/C=C3\CO[C@@H]4[C@H](O)C(C)=C[C@@H](C(=O)O1)[C@]34O)O2`, for which the Potency entry in assay [2], in [9], in assay [11], in assay [14] and in assay [7] was “inactive” throughout. Moreover, the Potency in assay [13] was 60.6 µM (active); in assay [3] it was 24.1 µM (active); in assay [8] it was 68 µM (active). In addition, the result in [6] was inactive.
In the case of `CC(C)OC(=O)c1cc2c(OCC(O)CNC(C)(C)C)cccc2[nH]1` (stereo unspecified), the Potency result in [1], in [2], in [10], in assay [15], in assay [12] and in [4] was “inactive” each time. Besides, the Potency entry in [7], in [8] and in assay [16] was “inactive” each time. Moreover, the Potency in [11] was 2.66 µM (active). The compound was called inactive in assay [6].
Consider `COc1ccc(CN2CCN(C(c3ccc(F)cc3)c3ccc(F)cc3)CC2)c(OC)c1OC`, for which the Potency result in assay [1], in assay [2] and in assay [10] was “inactive” each time. In addition, the Potency in assay [11] was 29.8 µM (active); in [13] it was 26.6 µM (active); in assay [3] it was 11.9 µM (active); in [5] it was 10.6 µM (active). For the same compound, the compound was classed as inactive in assay [6].
With `CCCCN(CCCC)C(=O)N(CCCC)CCCC`, the Potency entry in assay [1], in [2], in assay [10], in [11], in assay [15] and in [13] was “inactive” throughout. Further, the Potency entry in assay [5], in assay [8] and in [16] was “inactive” each time. In addition, in assay [6], the compound was called inactive.
Take `O=c1cccccc1O`: the Potency result in assay [2], in assay [15], in [13], in assay [14], in assay [7] and in [8] was “inactive” throughout. Also, the Potency entry in assay [16] is “inactive”. For the same compound, the Potency in assay [17] is 55.5 µM (active); in assay [9], 62.3 µM (active); in assay [11] it was 24.8 µM (active). For the same compound, the compound was classed as inactive in assay [6].
Regarding `CC(=O)N1CCN(c2ccc(OC[C@H]3CO[C@](Cn4ccnc4)(c4ccc(Cl)cc4Cl)O3)cc2)CC1`, the Potency entry in assay [1], in assay [10] and in assay [14] was “inactive” each time. For the same compound, the Potency was 54.5 µM (active) in assay [17]; 27.3 µM (active) in assay [9]; 3.06 µM (active) in assay [11]; 21.7 µM (active) in assay [12]; 54.5 µM (active) in assay [13]; 48.6 µM (active) in [3]. Also, the Potency is 30.6 µM (active) in assay [5] and 61.1 µM (active) in [8]. Besides, the compound was classed as inactive in assay [6].

Source of the values: PubChem BioAssay (Tox21).
